# Measurements: PubChem BioAssay (Tox21)
# Several values for one entry are separate records, joined by “and”; a condition that tells them apart may be missing. Equal entries are not always repeated. Records with an inconclusive call do not appear. Where a call stands in place of a potency, no number is given. A number with no mark means an inactive call. Activity calls are given as the source filed them. Unless noted, calls come from the whole dose curve; as a rule, active = well fitted curve in the direction sought with a large enough effect in the repeat runs; inconclusive = weak or mixed curves; inactive = no such curve, though single readings can be large; an effect the other way counts as inactive or inconclusive.
# Columns and labels:
# [1] = qHTS assay to identify small molecule antagonists of the retinoid acid receptor (RAR) signaling pathway - cell viability counter screen (AID 1159551); note: nearly all actives have a fitted effect of over 35% in size; note: potency is the fitted concentration of half-maximal effect
# Method in brief: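 C3RL4 cells were seeded overnight at 37 C, then treated with compounds plus 1 uM (final) retinol for 6 h at 37 C. Viability was read as ATP by CellTiter-Glo luminescence after 30 min at room temperature.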
# [2] = qHTS assay to identify small molecule agonists of the retinoic acid receptor (RAR) signaling pathway (AID 1159553)
# Method in brief: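 C3RL4 cells carrying a RARE luciferase reporter were plated overnight at 37 C, then exposed to compounds in DMSO for 6 hr at 37 C and 5% CO2. Luminescence was read 30 min after luciferase reagent addition at room temperature.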
# [3] = qHTS assay to identify small molecule antagonists of the estrogen related receptor (ERR) signaling pathway from Tox21 library - cell viability counter screen (AID 1224834); note: nearly all actives have a fitted effect of over 30% in size; note: potency is the fitted concentration of half-maximal effect
# Method in brief: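 ERR reporter cells were plated 6 h before compound addition, then exposed to test compounds in DMSO for 17.5 h at 37 C. Viability was read as CellTiter-Fluor fluorescence after a 30-minute incubation at 37 C.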
# [4] = qHTS assay to identify small molecule antagonists of the retinoic acid receptor (RAR) signaling pathway (AID 1159552; note: nearly all actives have a fitted effect of over 50% in size; note: potency is the fitted concentration of half-maximal effect)
# Method in brief: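 Cells of the C3RL4 line were seeded, incubated overnight, then dosed with compounds in DMSO followed immediately by retinol (1 uM final). Six hours later luciferase detection reagent went in; signal was measured after 30 min at RT.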
# [5] = qHTS assay to identify small molecule antagonists of the estrogen related receptor (ERR) signaling pathway - cell viability counter screen (AID 1224818);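 note: series mostly up to about 46 µM; viability measured after 17.5 h of compound exposure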
# Method in brief: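 ERR reporter cells plated 6 h at 37 C/5% CO2, then compounds in DMSO pin-transferred and incubated 17.5 h at 37 C. Viability read as CellTiter-Fluor fluorescence after 30 min at 37 C.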
# [6] = qHTS assay to identify small molecule antagonists of the estrogen related receptor (ERR) signaling pathway (AID 1224819;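 note: luminescence from an ERR-driven luciferase reporter measured with One-Glo reagent; series mostly up to about 46 µM; nearly all actives have a fitted effect of over 50% in size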)
# Method in brief: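 ERR reporter cells were plated at 2,000 cells/well and left 6 h at 37 C/5% CO2 before pin-tool transfer of compounds in DMSO. After 18 h at 37 C, One-Glo was added and luminescence was read 30 min later at room temperature.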
# [7] = qHTS assay to identify small molecule agonists of the estrogen related receptor (ERR) signaling pathway (AID 1224820)
# Method in brief: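 ERR reporter cells (NTP line) plated 2,000/well, incubated 6 h at 37 C/5% CO2, then pinned with compounds in DMSO and held 18 h at 37 C. One-Glo added; luminescence read after 30 min at room temperature.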
# [8] = system: estrogen-related receptor alpha (ERRalpha) with PGC-1alpha coactivator, human; test: qHTS assay to identify small molecule antagonists of the estrogen related receptor signaling pathway with the pleiotropic PPARgamma coactivator (PGC) (AID 1224821; calls by dose curve;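 note: series mostly up to about 46 µM; lower luminescence signal means antagonism of PGC/ERR signalling; nearly all actives have a fitted effect of over 50% in size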)
# Method in brief: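 Cells engineered for PGC/ERR signalling (line from NTP) were plated 6 h at 37 C/5% CO2, then exposed to DMSO-dissolved compound for 18 h at 37 C. Luciferase activity was read by One-Glo luminescence after 30 min at room temperature.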
# [9] = qHTS assay to identify small molecule antagonists of the estrogen related receptor signaling pathway with the pleiotropic PPARgamma coactivator (PGC) cell viability counter screen (AID 1224822; note: series mostly up to about 46 µM)
# Method in brief: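 PGC/ERR cells were seeded at 2,000 cells/well, rested 6 h at 37 C/5% CO2, then given compounds in DMSO by pin tool and incubated 17.5 h at 37 C. Viability came from CellTiter-Fluor fluorescence after 30 min.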
# [10] = qHTS assay to identify small molecule agonists of the estrogen related receptor signaling pathway with the pleiotropic PPARgamma coactivator (PGC) (AID 1224823)
# Method in brief: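 PGC/ERR reporter cells were seeded, rested 6 h at 37 C/5% CO2, then exposed to compounds in DMSO by pin transfer for 18 h at 37 C. Luciferase activity was read as luminescence after One-Glo reagent and 30 min at room temperature.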
structure (smiles),measurement,setting,value
Cc1cc(C)cc(OP(=O)(Oc2cc(C)cc(C)c2)Oc2cc(C)cc(C)c2)c1,Potency,[1],inactive
same,Potency,[2],inactive
same,Potency,[3],inactive
CCOC(=O)CC(=O)CCl,Potency,[1],inactive
same,Potency,[2],inactive
same,Potency,[3],inactive
C=CCOC(N)=O,Potency,[1],inactive
same,Potency,[4],inactive
same,Potency,[3],inactive
COC(=O)N(C(=O)N1CO[C@@]2(C(=O)OC)Cc3cc(Cl)ccc3C2=N1)c1ccc(OC(F)(F)F)cc1,Potency,[1],inactive
same,Potency,[2],inactive
same,Potency,[3],inactive
CCOP(=O)(NC(C)C)Oc1ccc(SC)c(C)c1 (centres undefined),Potency,[1],inactive
same,Potency,[2],inactive
same,outcome,[5],inactive
CN(C)[C@@H]1C(=O)C(C(N)=O)=C(O)[C@@]2(O)C(=O)C3=C(O)c4c(O)ccc(Cl)c4[C@@](C)(O)[C@H]3C[C@@H]12,Potency,[1],inactive
same,Potency,[2],inactive
[Hg+2].[I-].[I-],Potency,[1],10.9 µM (active)
same,Potency,[3],6.86 µM (active)
O=c1c(C2CC(c3ccc(-c4ccc(Br)cc4)cc3)Cc3ccccc32)c(O)sc2ccccc12 (centres undefined),Potency,[1],inactive
same,Potency,[2],inactive
ClC1=C(Cl)C2(Cl)C3C(Cl)C(Cl)CC3C1(Cl)C2(Cl)Cl (centres undefined),Potency,[1],inactive
same,Potency,[4],54.5 µM (active)
same,Potency,[3],68.4 µM (active)
Clc1ccc(CSC(Cn2ccnc2)c2ccc(Cl)cc2Cl)cc1 (centres undefined),Potency,[1],inactive
same,Potency,[2],inactive
same,Potency,[3],15 µM (active)
C[C@@H]1O[C@@H](O[C@@H]2C=C3CC[C@@H]4[C@H](CC[C@]5(C)[C@@H](c6ccc(=O)oc6)CC[C@]45O)[C@@]3(C)CC2)[C@H](O)[C@H](O)[C@H]1O,Potency,[1],inactive
same,Potency,[2],inactive
same,Potency,[3],0.0298 µM (active)
COC12CC[C@@]3(C[C@@H]1C(C)(O)C(C)(C)C)[C@H]1Cc4ccc(O)c5c4[C@@]3(CCN1CC1CC1)[C@H]2O5 (some centres undefined),Potency,[1],60.7 µM (active)
same,Potency,[4],54.1 µM (active)
same,Potency,[3],27.1 µM (active)
C[C@@H](Oc1ccc(Cl)cc1Cl)C(=O)O,Potency,[1],inactive
same,Potency,[4],inactive
same,Potency,[3],inactive
CCc1ccccc1C,Potency,[1],inactive
same,Potency,[4],inactive
same,Potency,[3],inactive
Brc1c(Br)c(Br)c(Oc2c(Br)c(Br)c(Br)c(Br)c2Br)c(Br)c1Br,"activity change, negative = cytotoxicity",[1],2.15% [at 19 µM]
same,"activity, negative = inhibition",[4],-8.07% [at 19 µM]
same,"viability change, negative = cytotoxic",[3],0.115% [at 19 µM]
O=C1C=CC(=O)c2ccccc21,Potency,[1],15.4 µM (active)
same,Potency,[4],27.3 µM (active)
same,Potency,[3],61.1 µM (active)
S=C=Nc1cccc2ccccc12,Potency,[1],inactive
same,Potency,[4],inactive
same,Potency,[3],67.9 µM (active)
CN(C)CCc1c[nH]c2cccc(O)c12,Potency,[1],inactive
same,Potency,[3],inactive
COCC(=O)N(c1c(C)cccc1C)[C@H](C)C(=O)OC,Potency,[1],inactive
same,Potency,[4],inactive
same,Potency,[3],inactive
CCOCCOC(C)=O,Potency,[1],inactive
same,Potency,[2],inactive
same,outcome,[5],inactive
same,Potency,[6],inactive
same,outcome,[7],inactive
same,Potency,[8],inactive
same,Potency,[9],inactive
same,outcome,[10],inactive
same,Potency,[3],inactive
CC(C)Oc1cccc(NC(=O)c2ccccc2C(F)(F)F)c1,Potency,[1],inactive
same,Potency,[2],inactive
same,outcome,[5],inactive
same,outcome,[7],inactive
same,Potency,[9],inactive
same,outcome,[10],inactive
CN(C)CCc1c[nH]c2ccc(O)cc12,Potency,[1],inactive
same,Potency,[4],inactive
same,Potency,[3],inactive
Oc1ccc(C(c2ccc(O)cc2)(C(F)(F)F)C(F)(F)F)cc1,Potency,[1],inactive
same,Potency,[3],54.2 µM (active)
C[C@]12Cc3nonc3C[C@@H]1CC[C@@H]1[C@@H]2CC[C@@]2(C)[C@H]1CC[C@]2(C)O,Potency,[1],inactive
same,Potency,[2],inactive
same,Potency,[3],29.8 µM (active)
O=S(=O)(c1ccc(Cl)cc1)c1ccc(Cl)cc1,Potency,[1],inactive
same,outcome,[5],inactive
same,outcome,[7],inactive
same,Potency,[9],inactive
same,outcome,[10],inactive
CCS(=O)(=O)c1cccnc1S(=O)(=O)NC(=O)Nc1nc(OC)cc(OC)n1,Potency,[1],inactive
same,Potency,[4],inactive
same,Potency,[3],inactive
CCCCCCCCCCCCCCCC[n+]1ccccc1,Potency,[1],63.9 µM (active) and 54.5 µM (active) and 53.7 µM (active)
same,Potency,[3],32 µM (active) [middle of 4 runs]
CC(=O)[O-].CC(=O)[O-].O.O.[Cd+2],Potency,[1],inactive
same,Potency,[3],26.9 µM (active)
CC(C)CC(C)N (centres undefined),Potency,[1],inactive
same,Potency,[3],inactive
COC[C@H](C)N(C(=O)CCl)c1c(C)csc1C,Potency,[1],inactive
same,Potency,[3],inactive
CC(=[OH+])/C=C(/C)[O-].CC(=[OH+])/C=C(\C)[O-].CC(=[OH+])/C=C(\C)[O-].[Fe],Potency,[1],inactive
same,Potency,[3],inactive
CC1(C)[C@H](C(=O)O[C@H](C#N)c2cccc(Oc3ccccc3)c2)[C@@H]1/C=C(\Cl)C(F)(F)F,Potency,[1],inactive
same,Potency,[3],inactive
COc1cccc2c1C(=O)c1c(O)c3c(c(O)c1C2=O)C[C@@](O)(C(=O)CO)CC3OC1CC(N2CCOC(OC)C2)C(O)C(C)O1 (some centres undefined),Potency,[4],0.106 µM (active)
COc1ccc(N)cc1N,Potency,[1],inactive
same,Potency,[3],31.6 µM (active)
C[C@H]1O[C@@H](O[C@H]2[C@@H](O)C[C@H](O[C@H]3[C@@H](O)C[C@H](O[C@H]4CC[C@@]5(C)[C@H](CC[C@@H]6[C@@H]5CC[C@]5(C)[C@@H](C7=CC(=O)OC7)CC[C@]65O)C4)O[C@@H]3C)O[C@@H]2C)C[C@H](O)[C@@H]1O,Potency,[1],inactive
same,Potency,[3],43.5 nM (active) and 75 nM (active)
Clc1ccc(C(c2ccc(Cl)cc2)C(Cl)(Cl)Cl)cc1,Potency,[1],inactive
same,Potency,[3],inactive
C1CCC2CCCCC2C1 (centres undefined),Potency,[1],inactive
same,Potency,[3],inactive
C=CC(=O)N(C)C,Potency,[1],inactive
same,Potency,[3],inactive
C[C@]12CC[C@@H]3c4ccc(OC(=O)N(CCCl)CCCl)cc4CC[C@H]3[C@@H]1CC[C@@H]2O,Potency,[1],inactive
same,Potency,[3],inactive
